According to PubChem BioAssay:
Active and inactive are the calls of the source.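 How the source made its calls: active means compound raises GLP1 secretion from the human gut endocrine cells, with no numeric limit stated; inactive means the rest.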

Assay: GLP1 release stimulators, primary, NCI-H716, NPC library (AID 1117341); further: reference of the scale not given here
Details: NCI-H716 cells, at 10 µM, stronger effect = higher value

Structure (SMILES)	GLP1 secretion stimulation
Cc1cc(=O)c2c(O)c3c(O)cc(=O)c4c3c3c(cc(O)c1c23)C(C)(C)C=4O	8% (inactive)
CC(C)OC(=O)OCOP(=O)(CO[C@H](C)Cn1cnc2c(N)ncnc21)OCOC(=O)OC(C)C	-1.8% (inactive)
O=C(O)c1ccc(-n2nc(-c3ccccc3O)nc2-c2ccccc2O)cc1	7.6% (inactive)
COc1ccc(-c2ccc3cc(C(=O)O)ccc3c2)cc1C12CC3CC(CC(C3)C1)C2	-2.3% (inactive)
COCCCN1CCC(NC(=O)c2cc(Cl)c(N)c3c2OCC3)CC1	1.9% (inactive)
CCOC(=O)c1c(C)n(C)c2ccc(O)cc12	3.6% (inactive)
NCCCC(N)(C(=O)O)C(F)F (stereo not given)	2.8% (inactive)
CN1CCCN=C1/C=C/c1cccs1	1.8% (inactive)
CC(=O)N[C@H]1[C@H]([C@H](O)[C@H](O)CO)OC(C(=O)O)=C[C@@H]1N=C(N)N	-2.9% (inactive)
O=[N+]([O-])c1cncn1CCN1CCOCC1	-1.3% (inactive)
C=CC(=O)Nc1cc2c(Nc3ccc(F)c(Cl)c3)ncnc2cc1OCCCN1CCOCC1	2.8% (inactive)
Cc1ccc(C(=O)c2cc(O)c(O)c([N+](=O)[O-])c2)cc1	-3.6% (inactive)
Cc1nnc(C(=O)NC(C)(C)c2nc(C(=O)NCc3ccc(F)cc3)c(O)c(=O)n2C)o1	-0.3% (inactive)
Cc1ccccc1C(=O)Nc1ccc(C(=O)N2CCCC(O)c3cc(Cl)ccc32)c(C)c1 (stereo not given)	2% (inactive)
COc1ccc2cccc(CCNC(C)=O)c2c1	-0.3% (inactive)
Cc1cc2c(cc1CC(=O)c1sccc1S(=O)(=O)Nc1onc(C)c1Cl)OCO2	2.9% (inactive)
C[C@]12CCC(=O)C=C1[C@@H]1C[C@@H]1[C@H]1[C@@H]3[C@@H]4C[C@@H]4[C@@]4(CCC(=O)O4)[C@@]3(C)CC[C@@H]12	3.8% (inactive)
CCC1=C[C@@H]2CN(C1)Cc1c([nH]c3ccccc13)[C@@](C(=O)OC)(c1cc3c(cc1OC)N(C)[C@H]1[C@@](O)(C(=O)OC)[C@H](OC(C)=O)[C@]4(CC)C=CCN5CC[C@]31[C@@H]54)C2	2.5% (inactive)
CC1(C)CCC(C)(C)c2cc(NC(=O)c3ccc(C(=O)O)cc3)ccc21	4% (inactive)
Cc1ccc(Nc2nccc(N(C)c3ccc4c(C)n(C)nc4c3)n2)cc1S(N)(=O)=O	-3.5% (inactive)

Structure (SMILES)	GLP1 secretion stimulation
Clc1ccc(C(Cn2ccnc2)OCc2ccc(Sc3ccccc3)cc2)c(Cl)c1 (stereo not given)	16% (inactive)
CNC(=O)c1ccccc1Sc1ccc2c(/C=C/c3ccccn3)n[nH]c2c1	1% (inactive)
CCOC(=O)c1ccc(C#Cc2ccc3c(c2)C(C)(C)CCS3)nc1	-0.3% (inactive)
CC(=O)OCC(=O)[C@@]12N=C(C)O[C@@H]1C[C@H]1[C@@H]3CCC4=CC(=O)C=C[C@]4(C)[C@H]3[C@@H](O)C[C@@]12C	1.7% (inactive)
O=P(O)(O)C(O)(Cn1ccnc1)P(=O)(O)O	-0.1% (inactive)
O=c1cc(O)c(Cl)c[nH]1	-0.1% (inactive)
Clc1ccc(C(Cn2ccnc2)OCc2c(Cl)cccc2Cl)c(Cl)c1 (stereo not given)	35.3% (active)
CC(C)(C)C(=O)Oc1ccc(S(=O)(=O)Nc2ccccc2C(=O)NCC(=O)O)cc1	0.3% (inactive)
N[C@@H](Cc1c[nH]c2ccc(O)cc12)C(=O)O	3.1% (inactive)
O=C(Nc1ccc(S(=O)(=O)N2CCOCC2)cc1)c1cc(Cl)ccc1NS(=O)(=O)c1ccc(Cl)s1	39.8% (active)
CCCCN(CCCC)CC(O)c1cc(Cl)cc2c1-c1ccc(Cl)cc1/C2=C/c1ccc(Cl)cc1 (stereo not given)	-3.6% (inactive)
N#Cc1c(N(CC(=O)O)CC(=O)O)sc(C(=O)O)c1CC(=O)O	-1.7% (inactive)
N=C(N)c1ccc2cc(OC(=O)c3ccc(N=C(N)N)cc3)ccc2c1	2.8% (inactive)
COC(c1ccccc1)(c1ccccc1)[C@H](Oc1nc(C)cc(C)n1)C(=O)O	-5.9% (inactive)
NC(=O)c1ncn([C@@H]2O[C@H](CO)[C@@H](O)[C@H]2O)c1N	1.9% (inactive)
c1cnc2cc3c(cc2n1)C1CNCC3C1	-4% (inactive)
CC(C(=O)O)c1ccc2c(c1)CC(=O)c1ccccc1S2 (stereo not given)	-2% (inactive)
CN(C)C(=O)COC(=O)Cc1ccc(OC(=O)c2ccc(N=C(N)N)cc2)cc1	-0.7% (inactive)
CCCCc1oc2ccc(NS(C)(=O)=O)cc2c1C(=O)c1ccc(OCCCN(CCCC)CCCC)cc1	-5.9% (inactive)
CC(C)C[C@H](NC(=O)[C@H](CCc1ccccc1)NC(=O)CN1CCOCC1)C(=O)N[C@@H](Cc1ccccc1)C(=O)N[C@@H](CC(C)C)C(=O)[C@@]1(C)CO1	5.2% (inactive)
